In the library only some 15% were active in any assay of this set; here they are far more common.
DT40 TDP1 CPT: growth inhibition of DT40 Tdp1-/-;hTDP1 cells with camptothecin (screen for TDP1 inhibitors); chicken DT40 Tdp1-/-;hTDP1 cells + 20 nM CPT, ATP luminescence, 48 h; Potency, µM (titrated, usually from 46.2 µM), most hits filed as inhibitors; 420,000 tested, 12% active; AID 686979; further: nearly all actives have a fitted effect of over 55% in size
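Chicken DT40 Tdp1-/- cells stably complemented with human TDP1 were seeded at 400 cells/well in medium containing 20 nM camptothecin, exposed to pin-transferred compounds, and grown at 37 °C for at least 48 hr. Viability was read as ATP luminescence.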
TDP1 cell noCPT: qHTS for Inhibitors of human tyrosyl-DNA phosphodiesterase 1 (TDP1): qHTS in cells in absence of CPT; 420,000 tested, 15% active; DT40 Tdp1-/- hTDP1 cells, no CPT, ATP luminescence, 48 h; Potency, µM (top dose mostly 46.2 µM), actives largely listed as inhibitors; AID 686978, 2013; further: nearly all actives have a fitted effect of over 55% in size
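Seeded 400 DT40-hTDP1 cells/well (vehicle DMSO, no 20 nM CPT); pinned compounds; ≥48 hr at 37 °C; CellTiter-Glo luminescence as viability measure.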
Gal4-VP16 FLuc: counter-screen for ROR gamma inhibitors: Gal4-VP16 reporter | Drosophila S2 Gal4-VP16 UAS-luciferase, luminescence, 20 h | Potency, µM (top dose mostly 53.6 µM), actives largely listed as inhibitors | 310,000 tested, 3.5% active | AID 2546;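 further: Gal4-VP16 expression switched on by copper sulfate through the metallothionein promoter; nearly all actives have a fitted effect of over 50% in size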
RORg inh: ROR gamma (mouse) transcription inhibition; P51450; Drosophila S2 Gal4-RORgamma UAS-luciferase reporter, 20 h; Potency, µM (top dose mostly 53.6 µM), usual class: inhibitors; 310,000 tested, 5.4% active; AID 2551; further: nearly all actives have a fitted effect of over 60% in size
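Stable Schneider cell line, Gal4 DNA-binding domain fused to ROR gamma, UAS-luciferase. Cmpd 1 hr RT → CuSO4 700 uM final → 20 hr RT → luciferase reagent 10 min → luminescence.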
ALOX12 inh: blocks human arachidonate 12S-lipoxygenase; Potency, µM (doses to about 108 µM), hits mostly inhibitors; 580,000 tested, 1.1% active; purified 12hLO, xylenol orange hydroperoxide absorbance; P18054
Target sequence (P18054 whole entry, looked up): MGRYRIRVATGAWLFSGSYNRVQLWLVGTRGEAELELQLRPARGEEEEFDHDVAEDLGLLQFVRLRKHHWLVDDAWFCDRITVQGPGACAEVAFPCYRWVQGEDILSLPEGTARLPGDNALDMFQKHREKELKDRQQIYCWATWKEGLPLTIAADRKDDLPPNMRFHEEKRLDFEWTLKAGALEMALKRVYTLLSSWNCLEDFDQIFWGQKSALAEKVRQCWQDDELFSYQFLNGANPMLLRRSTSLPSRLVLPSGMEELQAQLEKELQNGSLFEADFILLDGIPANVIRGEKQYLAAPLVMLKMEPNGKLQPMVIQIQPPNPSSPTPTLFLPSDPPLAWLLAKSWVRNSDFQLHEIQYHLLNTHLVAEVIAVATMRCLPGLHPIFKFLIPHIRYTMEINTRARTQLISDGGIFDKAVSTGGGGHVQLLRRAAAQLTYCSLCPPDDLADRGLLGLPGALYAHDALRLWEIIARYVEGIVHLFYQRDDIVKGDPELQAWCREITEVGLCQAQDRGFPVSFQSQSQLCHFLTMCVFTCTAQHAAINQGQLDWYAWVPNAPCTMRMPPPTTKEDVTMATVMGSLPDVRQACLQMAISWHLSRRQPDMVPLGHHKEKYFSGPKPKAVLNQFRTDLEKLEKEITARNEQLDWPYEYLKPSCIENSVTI
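Purified human 12hLO (150 nM final) in 25 mM Hepes, 0.01% Triton X-100, pH 7.0 was preincubated 15 min at room temperature with compound. Then 40 uM arachidonic acid was added, 30 min. Hydroperoxide was read by Fe-XO absorbance ratio 573/405 nm.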
ELG1 DNA repair: inhibitors of ELG1-dependent DNA repair in HEK293T cells | HEK293T ELG1-luciferase reporter, luminescence, 16 h; DNA damage induced by 5-fluorouridine | Potency, µM (titrated, usually from 46.1 µM), most hits filed as inhibitors | 330,000 tested, 2.3% active | AID 504467; further: nearly all actives have a fitted effect of over 55% in size
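Step one: seed 2,000 cells per well. Step two: pin-transfer compound or DMSO alongside 5-fluorouridine. Step three: incubate 16 hr, 37 °C, 5% CO2. Step four: add ONE-Glo, wait 30 min, read luminescence.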
Hits are given with their value; n = inactive; u = inconclusive; x = no result given; [ ] = dose if it differs, or a comment. The call rests on the fitted dose curve; in most records, active means well fitted curve in the direction sought with a large enough effect; inconclusive means small, poorly fitted or top-dose-only effect, or another doubt; inactive means no such curve, though single readings can be large; an effect the other way counts as inactive or inconclusive.

SMILES	DT40 TDP1 CPT	TDP1 cell noCPT	Gal4-VP16 FLuc	RORg inh	ALOX12 inh	ELG1 DNA repair
CCC(=O)N1CCCc2cc(S(=O)(=O)N3CCC(C(=O)NC4CCCCC4)CC3)ccc21	n	n	x	x	n	x
COc1ccc(C(CN)c2c[nH]c3ccccc23)cc1 (centres undefined)	x	x	x	x	n	x
Cc1ccccc1OCC(=O)Nc1ccc2nc(SCc3ccccc3)sc2c1	n	n	x	x	n	x
O=C(Nc1ccc(F)cc1F)C12CC3CC(CC(C3)C1)C2	x	x	x	x	n	x
CCCC(=O)NC1CCN(C(=O)N2CC3CC(C2)[C@H]2CCCC(=O)N2C3)CC1 (some centres undefined)	x	x	x	x	n	x
COc1ccccc1NS(=O)(=O)c1cccc(NC(=O)c2nc3nc(C)cc(C)n3n2)c1	23µM	13µM	n	n	n	u
C=CCn1c(COc2ccccc2F)nnc1SCC(=O)Nc1cc2oc3ccccc3c2cc1OC	u	u	n	u	n	n
O=C(CSc1nnc(CNC(=O)c2ccco2)o1)Nc1nc2ccccc2s1	n	n	10µM	2.51µM	n	u
CC1(C)S/C(=N/N=C/c2cccs2)NC1=O	n	n	5µM	0.79µM	n	u
CCCCCCCCN1C(=O)[C@H](CC(=O)NCCc2ccccc2OC)C[C@@]2(C(=O)OCC)CCC=C12	u	u	x	x	n	x
Cc1ccc(C)c(-n2c(-c3csc(C)c3)n[nH]c2=S)c1	n	n	5.6µM	3.2µM	u	n
Nc1[nH]c(C(=O)c2ccccc2)c(-c2ccccc2C(F)(F)F)c1C(=O)c1c[nH]c2ccccc12	x	x	x	x	n	x
Cc1ccc(NC(=O)COc2ccccc2C(=O)Nc2ccccc2)cc1Cl	n	n	n	n	n	16µM
CCOc1cc(CNc2ccccc2)cc(Br)c1OCc1ccc(F)cc1	u	u	n	n	n	n
O=C(NC(=O)N1CCN(c2ccc([N+](=O)[O-])cn2)CC1)c1ccccc1F	u	9.2µM	n	n	n	u
COc1ccc(-c2nc(C#N)c(N3CCC(Cc4ccccc4)CC3)o2)cc1OC	x	x	x	x	n	x
COc1ccc2cc(C(=O)NCc3ccco3)[nH]c2c1	x	x	x	x	n	x
COc1ccc(C(NC(=O)/C=C/c2ccco2)c2ccc(OC)c(OC)c2)cc1 (centres undefined)	n	n	n	n	45µM	n
Cc1ccc(NC(=O)CSC2=NC(C)(C)N=C2c2ccc(Cl)cc2)cc1C	x	x	x	x	n	x
CCOCCN1CCN(c2c(C)c(C)nc3cc(-c4cc(OC)cc(OC)c4)nn23)CC1	u	26µM	n	n	n	16µM
COc1ccc2c(c1)c(=O)oc1cc(OCC(=O)N3CCCC(C)C3)ccc12 (centres undefined)	u	13µM	10µM	n	n	u
O=C(NCc1noc(-c2ccco2)n1)c1ccc(Br)cc1	x	x	x	x	n	x
COC(=O)/C=C1\OC(c2ccccc2)c2ccccc21 (centres undefined)	u	u	x	x	n	x
CCc1cccc(NS(=O)(=O)c2ccc(-c3coc(C)n3)cc2)c1	x	x	x	x	n	x
O=C(NC1CCCC1)c1ccc2c(c1)N(Cc1ccccc1)CCS2	u	18.4µM	n	n	n	u
SMILES	DT40 TDP1 CPT	TDP1 cell noCPT	Gal4-VP16 FLuc	RORg inh	ALOX12 inh	ELG1 DNA repair
COC(=O)C(C)Oc1ccc2c(=O)c(-c3ccc(Br)cc3)c(C)oc2c1 (centres undefined)	x	x	x	x	n	x
CN(C)/C=C\C(=O)C1CC1	x	x	x	x	n	x
Cc1ccccc1NC(=S)NNC(=O)c1ccncc1	n	n	n	10µM	n	n
COc1cc(F)c(-c2nccn2CC(O)c2ccccc2)cc1OC (centres undefined)	x	x	x	x	n	x
Cn1c(=O)c2c(ncn2CCC(=O)Nc2ccc(F)cc2)n(C)c1=O	x	x	x	x	n	x
Cc1nn(CC(=O)N2CCc3ccccc32)c(C)c1S(=O)(=O)N1CCCC(C(=O)NC(C)C)C1 (centres undefined)	x	x	x	x	n	x
Cc1oc(-c2ccc3c(c2)OCCO3)cc1C(=O)NC(CCC(=O)O)C(=O)O (centres undefined)	n	n	n	u	n	u
CCOC(=O)Cc1csc(SCC(=O)NC2CCC(C(C)(C)CC)CC2)n1 (centres undefined)	x	x	x	x	n	x
CCCOc1ccc(C(=O)Nc2ccc(S(=O)(=O)N3C[C@@H]4C[C@@H](C3)c3cccc(=O)n3C4)cc2)cc1	u	13µM	x	x	n	n
O=C(NCc1ccco1)/C(=C\C=C\c1ccccc1)NC(=O)c1ccccc1Br	n	u	n	n	n	23µM
CC(=O)N1CCn2c(nn(-c3ccc(F)cc3)c2=O)C1	x	x	x	x	n	x
COc1ccc(C2=CC(c3c(F)cccc3Cl)n3nnnc3N2)cc1 (centres undefined)	x	x	x	x	39.8µM	x
Cc1cccc(C)c1NC(=O)C(c1ccccc1)N1CCN(c2ccc(C(F)(F)F)cn2)CC1 (centres undefined)	23µM	u	x	x	n	x
COCCNC(=O)NC12CC3CC(CC(C3)C1)C2	n	n	n	n	n	n
CNC(=O)[C@@H]1CN(C(=O)c2cccc(C(F)(F)F)c2)C[C@H]1COC	x	x	x	x	n	x
O=C(Nc1ccc(Cl)cc1)NC1(C(=O)NCCCN2CCOCC2)CCCCC1	n	n	n	n	n	u
COc1cc(/C=N/NC(=O)c2cc(-c3cccs3)nc3ccccc23)ccc1O	9.2µM	9.2µM	n	n	n	u
COc1ccc(CNC(=O)CCCn2nc(C)c3c(C)n(-c4ccc(C)cc4)nc3c2=O)cc1	u	9.2µM	n	n	n	u
CC(=O)N1CC2(CCN(C3CCCCC3)C2)Cc2ccccc21 (centres undefined)	x	x	x	x	n[6.33 µM]	x
CC1(C)[C@H](Cc2cc(CCO)on2)C[C@@H]1NC1CCCCC1	x	x	x	x	n	x
N#Cc1ccc(C(=O)/C=C/c2cc3ccccc3nc2N2CCOCC2)cc1	x	x	x	x	11µM	x
Cc1cc(N2CCOCC2)nc2ccc(NC(=S)NC(C)C)cc12	u	u	u	10µM	u	n
Cc1ccc(C(=O)N2CCN(c3ccc(NC(=S)NC(=O)c4cccs4)cc3)CC2)cc1	u	20.6µM	11.2µM	7.08µM	11.2µM	u

From PubChem BioAssay
